# Bioassay records as filed in PubChem.
# A selection: hits, their analogues and other compounds. The true share with any hit is near 10%.
# HP1b chromo inh = blocks HP1-beta chromodomain binding to methylated histone tails; AlphaScreen HP1-beta / biotin-H3K9me3 peptide binding; P83916; Potency, µM (highest dose often 114 µM), for the others: top-dose activity change, negative = inhibition, hits mostly inhibitors; hit rate 0.56% among 390,000; further: potency means the concentration at half of the fitted maximal effect; nearly all actives have a fitted effect of over 70% in size
#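 AlphaScreen: HP1-beta (50 nM) preformed 30 min with biotin-H3(1-18)K9me3 peptide (50 nM) in PBS pH 7.4, 0.01% Tween-20. Compound added for 30 min at RT, then streptavidin donor/nickel chelate acceptor beads (10 ug/mL) for 30 min.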
# G9a block = G9a (human) methyltransferase inhibition; Q96KQ7; Potency, µM (series often up to 102 µM), for inactives: at the highest dose activity, negative = inhibition, most hits filed as inhibitors; hit rate 8.8% among 350,000; G9a H3K9 monomethylation, AlphaScreen, 2 h; further: potency means the concentration at half of the fitted maximal effect; on the % scale 0 is the no-effect control and ±100 the full control effect; nearly all actives have a fitted effect of over 75% in size
#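 Quantitative HTS format: methyltransferase activity on a biotin-tagged H3K9 peptide is measured by AlphaScreen, using a rabbit anti-monomethyl-H3K9 antibody with streptavidin donor and anti-IgG acceptor beads. Final levels are 20 nM enzyme, 500 nM peptide, 20 uM SAM; 2 h RT.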
# BAZ2B block = inhibitors of human BAZ2B bromodomain. Q9UIF8. Potency, µM (doses to about 114 µM), inactives show at the top dose activity change, negative = inhibition, hits mostly inhibitors. hit rate 4.4% among 360,000. AlphaScreen BAZ2B-H3K14Ac peptide displacement; further: potency means the concentration at half of the fitted maximal effect; on the % scale 0 is the no-effect control and ±100 the full control effect; nearly all actives have a fitted effect of over 60% in size
#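 Complex of BAZ2B and biotin-H3K14Ac (50 nM apiece) forms over 30 min at RT, then faces library compounds up to 110 uM for another 30 min; AlphaScreen beads added, 20 min dark incubation, luminescence read.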
# Six1-Eya2 blk = blocks human Six1 binding to Eya2 | AlphaScreen GST-Six1/His-Eya2 binding, biochemical; stronger effect = lower value | activity change, % (test concentration not listed) | hit rate 0.56% among 360,000 | AID 651725; in the data active means activity change below about -65%; inconclusive means mostly about -30% to -63%; further: on the % scale 0 is the no-effect control and ±100 the full control effect
#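 AlphaScreen luminescence read after one hour at 37 °C in darkness. Pin-transferred compounds met GST-Six1 and His-Eya2 protein (5X stock 250 nM/500 nM) plus glutathione donor and Ni-chelate acceptor beads (5X, 50 ug/mL).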
# JMJD2A Tudor = blocks the human JMJD2A Tudor domain | AlphaScreen JMJD2A-Tudor / H3K4me3 peptide binding | hit rate 4.4% among 390,000 | Potency, µM (top dose mostly 114 µM), inactives show at the highest dose activity change, negative = inhibition, usual class: inhibitors | O75164; further: potency means the concentration at half of the fitted maximal effect; on the % scale 0 is the no-effect control and ±100 the full control effect; nearly all actives have a fitted effect of over 50% in size
# Target sequence (O75164 whole entry, looked up, the tested form may be a part): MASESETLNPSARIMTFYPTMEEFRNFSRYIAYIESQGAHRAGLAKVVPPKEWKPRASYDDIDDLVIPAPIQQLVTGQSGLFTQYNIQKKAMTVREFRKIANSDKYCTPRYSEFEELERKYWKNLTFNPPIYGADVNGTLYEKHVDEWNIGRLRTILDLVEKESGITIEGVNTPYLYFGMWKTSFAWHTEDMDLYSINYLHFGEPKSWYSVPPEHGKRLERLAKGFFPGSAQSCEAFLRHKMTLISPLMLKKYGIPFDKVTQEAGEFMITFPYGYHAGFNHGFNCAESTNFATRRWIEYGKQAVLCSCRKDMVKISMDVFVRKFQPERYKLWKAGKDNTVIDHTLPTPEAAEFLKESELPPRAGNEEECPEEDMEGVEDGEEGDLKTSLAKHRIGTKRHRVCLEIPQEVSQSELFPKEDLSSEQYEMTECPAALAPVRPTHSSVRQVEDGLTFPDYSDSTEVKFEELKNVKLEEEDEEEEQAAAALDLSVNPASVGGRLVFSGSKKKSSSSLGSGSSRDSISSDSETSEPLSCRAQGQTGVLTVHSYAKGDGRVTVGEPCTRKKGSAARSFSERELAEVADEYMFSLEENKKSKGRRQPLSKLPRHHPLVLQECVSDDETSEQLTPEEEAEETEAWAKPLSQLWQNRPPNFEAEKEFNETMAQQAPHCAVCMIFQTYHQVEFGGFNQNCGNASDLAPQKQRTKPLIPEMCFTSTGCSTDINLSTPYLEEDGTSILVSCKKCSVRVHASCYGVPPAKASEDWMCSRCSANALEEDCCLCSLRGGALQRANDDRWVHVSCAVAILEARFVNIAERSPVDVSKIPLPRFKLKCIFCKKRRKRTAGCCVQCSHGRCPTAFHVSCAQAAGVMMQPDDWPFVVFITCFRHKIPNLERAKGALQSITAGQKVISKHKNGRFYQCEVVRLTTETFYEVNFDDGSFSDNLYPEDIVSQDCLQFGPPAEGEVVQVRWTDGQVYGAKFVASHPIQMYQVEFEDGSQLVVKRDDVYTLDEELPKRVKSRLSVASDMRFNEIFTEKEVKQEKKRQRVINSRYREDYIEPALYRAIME
# CtBP-E1A inh = blocks the CtBP interaction with E1A; AID 651724; activity change, % (concentration not given with the values); hit rate 0.49% among 340,000; AlphaScreen GST-E1A/His-CtBP binding, 1536-well; stronger effect = lower value; in the data active means activity change below about -65%; inconclusive means mostly about -30% to -63%; further: on the % scale 0 is the no-effect control and ±100 the full control effect
#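 Protein mix (5X: 125 nM each GST-E1A, His-CtBP) was incubated with pinned compound 2 h at 37 deg C in dark, in 50 mM Tris pH 8.0 buffer with 300 mM NaCl. Glutathione donor and nickel acceptor beads followed; AlphaScreen signal read after 1 h.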
# An asterisk follows results filed as active; ? = inconclusive; / = not tested or not shown; ! = not confirmed by another sample; [ ] = another dose, or the depositor's remark. Unless noted, the call rests on the fitted dose curve; in most records, active means well fitted inhibition curve with a large enough effect; inconclusive means small, poorly fitted or top-dose-only effect; inactive means no such curve, though single readings can be large or run the other way.
SMILES,HP1b chromo inh,G9a block,BAZ2B block,Six1-Eya2 blk,JMJD2A Tudor,CtBP-E1A inh
O=C1CN=C(c2ccccc2Cl)c2cc(Cl)ccc2N1Cc1cccc(Cl)c1,18.4%,-19.0%[59 µM],-23.2%,/,-16.0%,/
O=C1NC(=O)N(c2ccccc2)C(=O)/C1=C/c1ccoc1,23.3%,39.8µM*,?,-14.5,-14.0%,0.2
O=C1NC(=O)[C@]2(Cc3ccccc3N3CCN(c4ccccc4)CC32)C(=O)N1Cc1ccccc1 (stereo partly drawn),-2.9%,5.01µM*,-33.5%,-14.1,?,-3.2
COC(=O)C1=Nc2ccccc2/C1=C\c1c(O)n(-c2ccc(OC)cc2)c(=O)[nH]c1=O,9.8%,9.3%[12.7 µM],79.4µM*,-1.9,?,-9.6
CCOC(=O)c1ccc(NC(=O)CSc2cc(=O)n(CC)c3ccccc23)cc1,-5.8%,?,6.1%,/,-2.6%,/
COC(=O)C1=Nc2ccccc2/C1=C\c1c(O)n(-c2ccc(Br)cc2)c(=O)[nH]c1=O,-11.1%,15.8µM*,56.2µM*,-7.9,?,7.5
O=C1NC(=O)C2(Cc3ccccc3N3CCCC32)C(=O)N1Cc1ccccc1 (stereo not drawn),33.3%,35.5µM*,0.9%,-0.9,-28.8%,5.9
O=P1(N(CCCl)CCCl)NCCCO1 (stereo not drawn),24.1%,17.8µM*!,0.3%,-2.5,-25.9%,7.0
CC1(C)C(O)CC(=O)[C@]2(C)C1CC(=O)[C@]1(C)C2CC[C@@]2(C)C(c3ccoc3)OC(=O)C3O[C@@]321 (stereo partly drawn),/,-6.1%[2.33 µM],/,/,/,/
Cc1ccc(-c2nnc(Nc3ccc(O)cc3)c3ccccc23)cc1S(=O)(=O)N1CCOCC1,13.3%,3.9%[59 µM],-19.6%,/,?,/
N#CCn1c(CCl)nc2ccccc2c1=O,18.6%,56.2µM*,-13.5%,5.8,-16.4%,-12.2
CCN[C@]1(c2cccs2)CCCCC1=O,/,18.0%[21.5 µM],/,/,/,/
Cc1ccc(NC(=O)COC(=O)/C=C/c2ccco2)cc1S(=O)(=O)N(C)C,-32.1%,14.1µM*,?,-10.9,?,-19.1
O=C(N/N=C/c1c(O)n(Cc2ccc(F)cc2)c(=O)[nH]c1=O)c1ccccc1O,29.9%,44.7µM*,?,-88.1*,?,?
NC(N)=Nc1ccc2[nH]c3c(c2c1)C[C@@]1(O)[C@H]2Cc4ccc(O)c5c4[C@@]1(CCN2CC1CC1)[C@H]3O5,?,1.26µM*,25.1µM*,-7.1,3.55µM*,-21.8
c1csc(CN2CC[C@@]3(CCCNC3)C2)n1,/,5.4%[12.7 µM],/,/,/,/
c1ccc(-c2ccc(-c3n(-c4ccccn4)c4ccccc4[n+]3-c3ccccn3)cc2)cc1,31.3%,35.5µM*,?,-6.9,?,/
O=C(Nc1ccc(OC(F)(F)F)cc1)c1cccn(Cc2ccccc2Cl)c1=O,40.1%[57 µM],12.6%[59 µM],8.7%,/,1.6%,/
COc1ccc(CN2C(=O)NC(=O)/C(=C\c3cc(OC)c(OC)c(OC)c3)C2=O)cc1,-23.6%,?,?,-8.2,50.1µM*,-11.7
COc1ccc2[nH]c(C)c(CCNCc3cccnc3)c2c1,?,?,20µM*,-1.0,7.08µM*,-13.1
O=[N+]([O-])/C=C/c1c(Cl)cccc1Cl,3.0%,/,/,-6.8,39.8µM*,-2.0
CC1CCC2(CC1)NC(=O)N(NC(=O)CCl)C2=O (stereo not drawn),53.3%,-29.2%,-1.2%,4.3,2.4%,9.8
N[C@@H](Cn1oc(=O)[nH]c1=O)C(=O)O,-7.5%,10µM*!,/,-1.7,3.98µM*,6.6
CCN1CCN(c2ccc(N)c(C)c2)CC1,3.5%,44.7µM*,-27.7%,-22.0,-26.6%,-3.2
CC(=O)Nc1ccc2c(c1)CC1(C(=O)N(C)C(=O)N(C)C1=O)C1CCCN21 (stereo not drawn),60.7%,35.5µM*,-5.9%,-1.9,-7.2%,-1.8
SMILES,HP1b chromo inh,G9a block,BAZ2B block,Six1-Eya2 blk,JMJD2A Tudor,CtBP-E1A inh
CCOC(=O)c1c(NC(=O)C(c2ccccc2)c2ccccc2)sc2c1C1CCN2CC1,0.5%,50.1µM*,?,-20.1,?,-5.4
O=c1[nH]c(SCc2n[nH]c(=S)n2-c2ccccc2)nc2ccccc12,23.9%,?,-10.3%,1.6,7.94µM*,-11.9
COc1ccc(N2CCN(Cc3nc4ccccc4[nH]3)CC2)cc1,15.8%,31.6µM*,-25.8%,10.3,-33.8%,13.3
CN(C)C(=O)Oc1ccnc2cc(Cl)ccc12,-1.8%,1.7%,-12.3%,8.5,-3.2%,2.1
CC(=O)Oc1ccc2c3c1OC1[C@@H](OC(C)=O)C=C[C@H]4[C@H](C2)N(C)CC[C@]314 (stereo partly drawn),/,-41.6%[12.7 µM],/,/,/,/
COc1ccc(Cn2c(O)c(/C=N/NC(=O)c3ccccc3O)c(=O)[nH]c2=O)cc1,26.8%,-1.9%[59 µM],50.1µM*,-87.4*,70.8µM*,-71.7*
Cc1ccc(S(=O)(=O)NN)c(C)c1N1CCCC1=O,61.8%,/,1.6%,6.9,-8.1%[11.4 µM],-19.3
CCN(CC)C(=O)Cn1cc(S(=O)(=O)CC(=O)NCc2ccc(C)cc2)c2ccccc21,45.6%,/,/,-3.7,-2.7%,-5.5
Cc1cccc(OCCn2cccc2/C=C2/C(=O)NC(=O)N(Cc3ccco3)C2=O)c1,20.4%,/,44.7µM*,-29.3,-29.4%,-3.3
CCOC(=O)c1ccc(N2C(=O)c3n[nH]c(-c4cccs4)c3C2c2ccc(Cl)cc2Cl)cc1 (stereo not drawn),14.7%,-42.8%[59 µM],/,/,?,/
CC(=O)OCC(=O)C1CCC2C3CC=C4CC(O)CC[C@@]4(C)C3CC[C@]12C (stereo partly drawn),/,-23.3%[2.33 µM],/,/,/,/
NC(=O)CI,/,2.38µM*,/,/,/,/
COCc1[nH]nc2c1C(c1ccccc1F)C(C#N)=C(N)O2 (stereo not drawn),31.3%,-10.2%,18.1%,11.6,-8.6%,-2.7
CC1CCC(C(C)C)C(OC(=O)c2ccccc2N)C1 (stereo not drawn),/,95.1%[59 µM],/,/,/,/
COc1ccc2c(c1)CCc1c(C(=O)Nc3c(C)nn(Cc4ccccc4C)c3C)noc1-2,9.3%,?,-12.9%,/,-22.5%,/
c1ccc(-c2ccc(C(c3ccccc3)n3ccnc3)cc2)cc1 (stereo not drawn),-27.9%,?,25.1µM*,-2.1,25.1µM*,-7.1
S=C=S,/,2.7%[59 µM],/,/,/,/
c1ccc([Se]c2c(-c3ccccc3)[se]c3ccccc23)cc1,/,84.6%[59 µM],/,/,/,/
CCn1cc(C(=O)O)c(=O)c2cc(F)c(N3CCNCC3)cc21,/,8.91µM*!,-8.1%,/,/,/
